# From PubChem
# A selection: hits, their analogues and other compounds. The true share with any hit is near 5.3%.
# JMJD2A Tudor = qHTS Assay for Inhibitors of JMJD2A-Tudor Domain. AlphaScreen JMJD2A-Tudor / H3K4me3 peptide binding. actives 4.4% (n = 390,000). AID 504339, 2011. Potency, µM (series often up to 114 µM), inactives show at the highest dose activity change, negative = inhibition, hits mostly inhibitors. Lysine-specific demethylase 4A (Homo sapiens), O75164; also: potency is read from the fitted curve at half-maximal effect; % is scaled to controls: 0 for no effect and ±100 for the full control effect; nearly all actives have a fitted effect of over 50% in size
# Target sequence (O75164 whole entry, looked up, the tested form may be a part): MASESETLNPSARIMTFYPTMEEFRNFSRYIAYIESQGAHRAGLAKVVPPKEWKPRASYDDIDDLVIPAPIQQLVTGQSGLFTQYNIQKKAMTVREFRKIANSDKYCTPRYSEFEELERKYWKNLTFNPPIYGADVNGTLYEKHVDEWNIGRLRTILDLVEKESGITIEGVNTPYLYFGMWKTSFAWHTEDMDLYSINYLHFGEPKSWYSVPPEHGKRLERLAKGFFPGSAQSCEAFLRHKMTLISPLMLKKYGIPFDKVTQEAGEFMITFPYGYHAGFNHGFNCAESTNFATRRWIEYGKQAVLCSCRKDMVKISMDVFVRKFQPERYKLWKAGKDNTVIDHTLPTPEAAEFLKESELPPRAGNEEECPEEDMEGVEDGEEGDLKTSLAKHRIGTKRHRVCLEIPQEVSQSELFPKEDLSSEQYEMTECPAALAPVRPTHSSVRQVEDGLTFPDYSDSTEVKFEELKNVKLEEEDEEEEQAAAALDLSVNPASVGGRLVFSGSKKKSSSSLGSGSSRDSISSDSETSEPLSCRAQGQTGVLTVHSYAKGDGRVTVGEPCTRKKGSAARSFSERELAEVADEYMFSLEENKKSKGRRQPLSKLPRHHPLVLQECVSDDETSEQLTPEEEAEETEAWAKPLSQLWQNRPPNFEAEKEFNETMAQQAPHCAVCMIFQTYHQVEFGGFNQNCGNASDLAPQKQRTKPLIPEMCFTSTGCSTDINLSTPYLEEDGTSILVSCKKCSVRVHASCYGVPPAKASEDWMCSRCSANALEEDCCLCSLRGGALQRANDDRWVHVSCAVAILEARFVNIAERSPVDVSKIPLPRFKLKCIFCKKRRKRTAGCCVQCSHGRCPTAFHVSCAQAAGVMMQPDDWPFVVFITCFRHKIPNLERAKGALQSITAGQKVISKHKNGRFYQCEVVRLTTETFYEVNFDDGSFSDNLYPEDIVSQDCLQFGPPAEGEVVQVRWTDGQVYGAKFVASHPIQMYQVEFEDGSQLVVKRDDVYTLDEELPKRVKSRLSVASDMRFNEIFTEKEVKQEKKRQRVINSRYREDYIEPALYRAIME
# HP1b chromo inh = HTS for Inhibitors of HP1-beta Chromodomain Interactions with Methylated Histone Tails; AlphaScreen HP1-beta / biotin-H3K9me3 peptide binding; Potency, µM (titrated, usually from 114 µM), without a hit: at the highest dose activity change, negative = inhibition, usual class: inhibitors; actives 0.56% (n = 390,000); AID 540317, 2011; also: potency is read from the fitted curve at half-maximal effect; nearly all actives have a fitted effect of over 70% in size
#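 Compound inhibition of the preformed complex between 50 nM HP1-beta and 50 nM biotinylated H3K9me3 peptide was read by AlphaScreen. Buffer was PBS pH 7.4 with 0.01% Tween-20. Incubations ran 30 min at room temperature, with 10 ug/mL donor/acceptor beads.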
# CtBP-E1A blk = qHTS Assay for Inhibitors of the CtBP/E1A Interaction; CtBP / adenovirus E1A interaction (AlphaScreen); AlphaScreen GST-E1A/His-CtBP binding, 1536-well; active compounds read low; AID 651724, 2012; activity change, % (concentration not given with the values); actives 0.49% (n = 340,000); in the data active = activity change below about -65%; inconclusive = mostly about -30% to -63%; also: % is scaled to controls: 0 for no effect and ±100 for the full control effect
#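 AlphaScreen with 125 nM GST-E1A and 125 nM His-CtBP (5X stocks) in Tris pH 8.0, 300 mM NaCl, BSA, Tween 20, TCEP. Compounds preincubated 2 h at 37 deg C, then glutathione donor/nickel acceptor beads added for 1 h at 37 deg C in dark.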
# Six1-Eya2 blk = qHTS Assay for Inhibitors of the Six1/Eya2 Interaction. Homeobox protein SIX1 (Homo sapiens) + Protein phosphatase EYA2 (Homo sapiens), …. AlphaScreen GST-Six1/His-Eya2 binding, biochemical; active compounds read low. activity change, % (test concentration not listed). actives 0.56% (n = 360,000); in the data active = activity change below about -65%; inconclusive = mostly about -30% to -63%; also: % is scaled to controls: 0 for no effect and ±100 for the full control effect
#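 GST-Six1 + His-Eya2 (5X stock: 250/500 nM); Tris pH 8.0, 300 mM NaCl, 0.05% BSA, 0.02% Tween 20; GSH donor/Ni acceptor beads; 1 h 37 °C dark; AlphaScreen readout.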
# TDP1 block = qHTS Assay for Inhibitors of Tyrosyl-DNA Phosphodiesterase (TDP1); actives 0.28% (n = 350,000); Potency, µM (series often up to 130 µM), for inactives: at the highest dose activity change, negative = inhibition, usual class: inhibitors; Tyrosyl-DNA phosphodiesterase 1 (Homo sapiens), Q9NUW8; recombinant TDP1, AlphaScreen DNA substrate cleavage; AID 485290, 2010; also: potency is read from the fitted curve at half-maximal effect; % is scaled to controls: 0 for no effect and ±100 for the full control effect; nearly all actives have a fitted effect of over 40% in size
#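 Tdp1 1 nM final; 15 min RT w/ cpd; substrate 15 nM, 5 min; beads 10 ug/ml, 10 min; AlphaScreen read. Neg ctrl: no enzyme.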
# BAZ2B inh = qHTS Assay for Inhibitors of BAZ2B | Bromodomain adjacent to zinc finger domain protein 2B (Homo sapiens), Q9UIF8 | AlphaScreen BAZ2B-H3K14Ac peptide displacement | Potency, µM (titrated, usually from 114 µM), without a hit: at the top dose activity change, negative = inhibition, usual class: inhibitors | actives 4.4% (n = 360,000) | AID 504333, 2011; also: potency is read from the fitted curve at half-maximal effect; % is scaled to controls: 0 for no effect and ±100 for the full control effect; nearly all actives have a fitted effect of over 60% in size
#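 In this displacement format the biotinylated H3(5-23) peptide acetylated at Lys14 serves as ligand at 50 nM, with BAZ2B at 50 nM in PBS pH 7.4 containing 0.01% Tween-20. Donor and acceptor beads are 10 ug/mL final.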
# * = called active by the depositor; ? = inconclusive; · = no result given; [ ] = dose if it differs, or a comment. Unless noted, calls follow the shape of the dose curve; as a rule, active = well fitted inhibition curve with a large enough effect; inconclusive = small, poorly fitted or top-dose-only effect; inactive = no such curve, though single readings can be large or run the other way.
SMILES,JMJD2A Tudor,HP1b chromo inh,CtBP-E1A blk,Six1-Eya2 blk,TDP1 block,BAZ2B inh
COc1cc(C2c3cc4c(cc3CC3COC(=O)C32)OCO4)cc(OC)c1OC (stereo unspecified),-14%,9%,-2,-2,0%,·
C#CCNc1ccncc1S(=O)(=O)NC(=O)NC(C)C,50µM*,24%,2,4,0%,-9%
Cc1cccc(N(CC(=O)NCCSc2ccc(Cl)cc2)S(=O)(=O)c2ccccc2)c1C,4%,41%,·,·,·,-1%
Oc1ccc(CC2CC3CCN2CC3)cc1O (stereo unspecified),28µM*,-30%,3,-3,-14%,-2%
Cn1c(O)c(C2=NNC(c3ccc(Cl)cc3)C2)c(=O)n(C)c1=O (stereo unspecified),-3%,30%,-1,-6,11%,45µM*
O=C(Nc1ccccc1)c1ccccc1I,·,·,·,·,27%,·
CCCCOCCOP(=O)(OCCOCCCC)OCCOCCCC,·,·,·,·,10%,·
CCN(CCO)c1ccc(N=Cc2c(O)n(C)c(=S)[nH]c2=O)cc1,?,14%,0,-9,?,56µM*
CC[C@]12C=CCN3CC[C@@]4(c5ccc(OC)cc5N(C)[C@H]4[C@@](O)(C(=O)OC)[C@@H]1OC(C)=O)C32 (stereo partly specified),·,·,·,·,11%,·
Cc1ccccc1CN1CCN(c2ccc(Cl)cc2)CC1,4µM*,-12%,5,-2,0%,?
Cc1cc(S(=O)(=O)NCC(C)C)ccc1OCC(=O)N1CCN(Cc2ccccc2)CC1,-16%,-1%,7,11,7%,-5%
CCC#N,·,·,·,·,12%,·
NC(=O)C[N+]1(CC#CC(O)(c2ccccc2)c2ccccc2)CCCC1,32µM*,22%,-5,5,5%,-3%
COC(=O)[C@H]1[C@H](c2ccccc2)C(=O)[C@@]2(O)c3ccccc3O[C@@]12c1ccccc1,·,·,·,·,4%[21 µM],·
C[C@]12CC[C@H]3[C@@H](CCC4=CC(=O)CC[C@@H]43)[C@@H]1CC[C@@H]2O,-6%,54%,4,-4,3%,·
COc1ccccc1N1CCN(Cc2cccc(Br)c2)CC1,13µM*,?,0,-12,·,50µM*
CN1CC(C(=O)c2ccc([N+](=O)[O-])cc2)C(c2ccc(Cl)cc2)C1 (stereo unspecified),45µM*,?,-28,?,·,?
C=CCN1C(=O)NC(=O)/C(=C/c2ccc(OC)c(CSc3ccccn3)c2)C1=O,79µM*,55%,7,6,3%,14%[57.1 µM]
CCN(CC)c1ccc(CN(C)CCc2ccc(OC)c(OC)c2)cc1,10µM*,?,-24,-26,1%,45µM*
Cc1cc(/C=C2\C(=O)NC(=O)N(Cc3ccco3)C2=O)c(C)n1-c1ccc(O)cc1,?,?,6,?,5%,?
COc1cc(Br)c(CNCCc2ccc3c(c2)OCO3)cc1OC,25µM*,?,-6,-4,·,?
COc1ccc(OCC(=O)N2CCN(CC3CC4C=CC3C4)CC2)cc1 (stereo unspecified),5.6µM*,?,0,2,-6%,50µM*
O=C(N/N=C/c1c(O)n(-c2ccccc2)c(=O)[nH]c1=O)c1ccncc1,?,46%,-18,?,5%,?
O=C(Cc1coc2cc3c(cc12)CCC3)OCC(=O)N1CCCC1=O,12%,57%,11,-3,-6%,?
CC(=O)OC[C@H](N)C(=O)c1ccccc1,·,·,·,·,6%,·
CC(=O)c1ccc2c(c1)C1C(Cl)C(Sc3ccccc3[N+](=O)[O-])CC1C(c1ccccc1[N+](=O)[O-])N2 (stereo unspecified),-30%,-3%,-28,-26,-3%[56.1 µM],-35%
CC(C)C(OC(=O)c1ccco1)C(=O)NCc1ccco1 (stereo unspecified),79µM*,?,-1,2,-1%,-5%
